HP1b binding inh: HP1-beta chromodomain-methylated histone interaction inhibition | Potency, µM (titrated, usually from 114 µM), without a hit: at the top dose activity change, negative = inhibition, actives largely listed as inhibitors | 390,000 tested, 0.56% active | P83916 | AlphaScreen HP1-beta / biotin-H3K9me3 peptide binding; also: potency is read from the fitted curve at half-maximal effect; nearly all actives have a fitted effect of over 70% in size
Target sequence (P83916 whole entry, looked up): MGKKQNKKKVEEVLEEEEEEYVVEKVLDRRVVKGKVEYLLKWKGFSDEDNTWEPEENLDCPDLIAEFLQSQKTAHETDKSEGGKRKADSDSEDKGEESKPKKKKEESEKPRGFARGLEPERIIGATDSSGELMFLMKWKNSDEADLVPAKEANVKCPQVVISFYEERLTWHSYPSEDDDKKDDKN
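AlphaScreen: HP1-beta (50 nM) preformed 30 min with biotin-H3(1-18)K9me3 peptide (50 nM) in PBS pH 7.4, 0.01% Tween-20. Compound added for 30 min at RT, then streptavidin donor/nickel chelate acceptor beads (10 ug/mL) for 30 min.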
Six1-Eya2 inh: blocks human Six1 binding to Eya2; 360,000 tested, 0.56% active; Q15475+O00167; AlphaScreen GST-Six1/His-Eya2 binding, biochemical; hits give low values; activity change, % (test concentration not listed); in the data active = activity change below about -65%; inconclusive = mostly about -30% to -63%; also: % is scaled to controls: 0 for no effect and ±100 for the full control effect
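AlphaScreen luminescence read after one hour at 37 °C in darkness. Pin-transferred compounds met GST-Six1 and His-Eya2 protein (5X stock 250 nM/500 nM) plus glutathione donor and Ni-chelate acceptor beads (5X, 50 ug/mL).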
CtBP-E1A inh: CtBP/E1A binding inhibition. activity change, % (test concentration not listed). AlphaScreen GST-E1A/His-CtBP binding, 1536-well; hits give low values. AID 651724. 340,000 tested, 0.49% active; in the data active = activity change below about -65%; inconclusive = mostly about -30% to -63%; also: % is scaled to controls: 0 for no effect and ±100 for the full control effect
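Protein mix (5X: 125 nM each GST-E1A, His-CtBP) was incubated with pinned compound 2 h at 37 deg C in dark, in 50 mM Tris pH 8.0 buffer with 300 mM NaCl. Glutathione donor and nickel acceptor beads followed; AlphaScreen signal read after 1 h.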
G9a inh: G9a (human) methyltransferase inhibition. Q96KQ7. G9a H3K9 monomethylation, AlphaScreen, 2 h. Potency, µM (series often up to 102 µM), without a hit: at the top dose activity, negative = inhibition, usual class: inhibitors. 350,000 tested, 8.8% active. AID 504332; also: potency is read from the fitted curve at half-maximal effect; % is scaled to controls: 0 for no effect and ±100 for the full control effect; nearly all actives have a fitted effect of over 75% in size
Target sequence (Q96KQ7 913-1193 limits assumed): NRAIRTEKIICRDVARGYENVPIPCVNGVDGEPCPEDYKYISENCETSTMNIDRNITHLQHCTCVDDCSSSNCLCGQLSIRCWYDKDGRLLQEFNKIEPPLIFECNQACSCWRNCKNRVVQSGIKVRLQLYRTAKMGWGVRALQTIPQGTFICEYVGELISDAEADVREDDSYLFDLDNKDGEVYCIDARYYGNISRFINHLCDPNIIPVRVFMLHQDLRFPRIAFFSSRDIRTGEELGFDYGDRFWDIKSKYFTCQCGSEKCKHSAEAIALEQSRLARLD
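Readings reflect AlphaScreen signal from monomethyl-H3K9 antibody detection. HMT at 20 nM; substrate b-H3K9 500 nM; cofactor SAM 20 uM; 2 h RT reaction; compounds tested as titrations in qHTS with 15 min preincubation.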
BAZ2B block: BAZ2B (human) inhibition. 360,000 tested, 4.4% active. AlphaScreen BAZ2B-H3K14Ac peptide displacement. Q9UIF8. Potency, µM (titrated, usually from 114 µM), for the others: at the top dose activity change, negative = inhibition, hits mostly inhibitors. AID 504333; also: potency is read from the fitted curve at half-maximal effect; % is scaled to controls: 0 for no effect and ±100 for the full control effect; nearly all actives have a fitted effect of over 60% in size
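BAZ2B 50 nM plus b-H3(5-23)K14Ac 50 nM, PBS pH 7.4/0.01% Tween-20, 30 min RT; compound added (max 110 uM), 30 min RT; streptavidin donor/Ni-chelate acceptor beads 10 ug/mL final, 20 min dark; AlphaScreen read.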
JMJD2A Tudor: JMJD2A Tudor domain (human) inhibition | O75164 | AlphaScreen JMJD2A-Tudor / H3K4me3 peptide binding | Potency, µM (series often up to 114 µM), inactives show top-dose activity change, negative = inhibition, actives largely listed as inhibitors | 390,000 tested, 4.4% active; also: potency is read from the fitted curve at half-maximal effect; % is scaled to controls: 0 for no effect and ±100 for the full control effect; nearly all actives have a fitted effect of over 50% in size
Numbers without * were called inactive; ? = inconclusive; . = not tested or not shown; ! = not confirmed by another sample; [ ] = remark or other dose. An excerpt weighted towards active compounds, which were near 10% of everything screened. Unless noted, calls follow the shape of the dose curve; as a rule, active = well fitted inhibition curve with a large enough effect; inconclusive = small, poorly fitted or top-dose-only effect; inactive = no such curve, though single readings can be large or run the other way.

SMILES	HP1b binding inh	Six1-Eya2 inh	CtBP-E1A inh	G9a inh	BAZ2B block	JMJD2A Tudor
Cc1cc2c(cc1C)N[C@]1(C[C@H]3CCCC(=O)N4CC[C@@H](C1)[C@@H]34)C(=NC(C)(C)CC(C)(C)C)N2	?	?	1.5	.	.	22.4µM*
CC(=O)Nc1sc(N/N=C/c2ccccc2F)nc1-c1ccc(C)cc1	-11.6%	0.5	.	14.1µM*	-38.5%	?
CC(CS(=O)(=O)c1ccc2c(c1)NC(=O)CS2)C(=O)NCc1ccccc1Cl (stereo not drawn)	12.6µM*	?	-4.6	?	14.1µM*	25.1µM*
O=[N+]([O-])c1cccc(NN=Nc2ccccc2)c1	-11.1%	-25.2	-3.7	44.7µM*	?	?
O=C(O)C(Cc1c[nH]c2ccccc12)NS(=O)(=O)c1ccc2ccccc2c1 (stereo not drawn)	30.9%	-4.7	.	-12.3%	-4.5%	-10.1%
COc1ccc2[nH]c(=O)cc(C(=O)O)c2c1	-6.7%	-11.4	20.0	35.5µM*	50.1µM*	?
CC(C)CCN(C(=O)C1CSC2(C)CCC(=O)N12)c1c(N)n(Cc2ccccc2)c(=O)[nH]c1=O (stereo not drawn)	5.4%	6.4	-0.3	28.2µM*	?	-18.6%
CCn1nc(C(=O)OCC(=O)Nc2ncc(Cl)c(C)c2Cl)c2ccccc2c1=O	-14.6%	-16.2	0.0	50.1µM*	?	?
Cc1cc(/C=N/NC(N)=S)c(O)c(/C=N/NC(N)=S)c1	30.5%	-86.9*	-91.6*	1.7%	3.16µM*	12.6µM*
Cn1c(N)c(C(=O)COC(=O)CSc2cccc3cccc(Cl)c23)c(=O)n(C)c1=O	-10.6%	-2.2	-3.1	.	?	50.1µM*
Cc1nn2c3ccccc3n(C)c2nc1=O	13.1%	-21.1	-15.9	-0.4%[59 µM]	3.1%	-12.4%
Cc1c(-c2ccccc2)nc2ccccc2c1C(=O)Oc1ccc([N+](=O)[O-])cc1	4.7%	-12.4	-21.2	12.0%[0.501 µM]	-36.4%	-17.0%
CCOc1ccc(NC(=O)Cn2nc(CC)n3c(cc4sccc43)c2=O)cc1	23.5%	.	.	-19.9%[59 µM]	-5.3%	-4.4%
Cc1ccc(-c2ccc(=O)n(CC(=O)Nc3ccc(F)c(Cl)c3)n2)cc1C	38.5%	.	.	6.8%[59 µM]	-6.6%	-7.3%
O=C(Nc1ccccc1C(=O)O)c1cccc(NC(=O)c2ccccc2Br)c1	38.5%	-6.5	-9.7	-1.0%	3.8%	-12.3%
CCOC(=O)N1CCN(C(=O)CN2C(=O)COc3ccc(C(C)(C)C)cc32)CC1	-3.4%	4.0	5.3	?	38.1%	89.1µM*
Cc1cccc(NC(=O)CSc2nnc3[nH]c(=O)cc(-c4ccccc4)n23)c1C	56.2%	.	.	7.0%[59 µM]	4.5%	1.3%
CCC(C)(C)C1CCC(NC(=O)N2CCN(c3ccccc3O)CC2)CC1 (stereo not drawn)	-2.6%	-2.5	9.8	3.6%	-9.8%	79.4µM*
S=C1NCN(Cc2ccco2)CN1CCc1ccccc1	37.2%	-3.1	-0.3	?	-25.5%	-13.1%
C[C@@H]1NC(=O)[C@H](CCC(N)=O)NC(=O)c2cc([N+](=O)[O-])cc(I)c2NCCC[C@@H](C(N)=O)NC1=O	18.2%	8.7	-1.6	50.1µM*	-25.3%	-15.3%
Cc1ccc2nc(-c3cccc(N)c3)oc2c1	28.8%	-0.1	13.2	-0.2%	-6.7%	-9.5%
O=C(CN1C(=O)c2ccccc2Sc2ncccc21)Nc1cccc(C(F)(F)F)c1	1.6%	.	.	-31.2%[59 µM]	-16.5%	-18.7%
CCc1cccc(C)c1NC(=O)CSc1nc2ccccc2nc1N1CCOCC1	36.7%	.	.	11.8%[59 µM]	-0.5%	-8.6%
S=C(N/N=C/c1ccc2ncccc2c1)Nc1ccccc1	10.4%	-11.9	.	?	-19.9%	-32.6%
CCN(CC(=O)Nc1c(F)cccc1F)C(=O)c1ccc(N2CCCC2)c([N+](=O)[O-])c1	-0.9%	-0.1	5.0	-38.1%	-34.3%	-26.2%
SMILES	HP1b binding inh	Six1-Eya2 inh	CtBP-E1A inh	G9a inh	BAZ2B block	JMJD2A Tudor
COc1cc(/C=C/C(=O)O)cc(S(=O)(=O)Nc2ccc3nc(SC)sc3c2)c1OC	14.4%	-2.4	-1.2	39.8µM*	.	-13.9%
COc1ccc(NC(=O)CNC(c2ccccc2)c2ccccc2)cc1Cl	14.5%	5.5	2.1	26.0%	4.7%	-2.1%
C=CCOc1ccc(CN(C)CC(=O)Nc2ccccc2[N+](=O)[O-])cc1	?	?	1.8	14.1µM*	.	12.6µM*
CC(=O)c1ccc(N2Cc3ccccc3C2=NC(=O)c2cccs2)cc1	16.1%	-3.4	-0.1	-0.7%[59 µM]	-5.2%	-16.1%
COc1ccc(C(=O)Nc2ccc(C(=O)Nc3cccnc3)cc2)cc1	?	9.9	-3.7	50.1µM*	-25.8%	-34.0%
NC(=O)c1c(NC(=S)Nc2ccccc2)sc2c1CCCC2	-24.8%	-7.4	0.0	6.31µM*	-31.4%	?
Cc1cc(NO)nc(-c2ccc(Br)cc2)n1	?	-1.8	-6.1	?	.	20µM*
CC(C)(C)C1CCC(OC(=O)C[N+]2(C)CCCCC2)CC1 (stereo not drawn)	32.6%	9.1	6.2	-30.3%	-14.4%	-14.5%
CC1(C)CCC2=C(O1)c1ccccc1C(=O)C2=O	.	.	.	14.1µM*!	.	.
Cn1nc(C(F)(F)F)c(-c2ccc(Br)cc2)c1NC(=O)c1nccnc1C(=O)O	58.5%	-11.8	-6.5	?	-24.1%	-18.1%
CCn1nc(C)c(CN2CCc3c([nH]c4ccccc34)C2c2ccc(F)c(OC)c2)c1C (stereo not drawn)	-14.9%	-23.4	-18.6	50.1µM*	?	?
CCCC(=O)N(c1ccc2oc(C)c(C(C)=O)c2c1)S(=O)(=O)c1ccc(C(=O)O)cc1	-3.2%	9.9	-1.1	35.5µM*	-1.5%	-14.4%
Cc1nnc(NC(=O)c2ccc3ccccc3c2)o1	30.6%	?	?	6.8%[59 µM]	28.2µM*	50.1µM*
CCc1c(C)sc2c1CCN(C(=O)Nc1ccccc1Cl)C2c1ccc(OC)cc1 (stereo not drawn)	20.7%	.	.	4.2%[12.7 µM]	-22.8%	-10.9%
O=C1CSC(c2cccc([N+](=O)[O-])c2)N1CCN1CCCCC1 (stereo not drawn)	18.0%	-1.2	.	9.1%	-23.1%	-20.0%
CCOC(=O)c1[nH]c2ccc(OC)cc2c1NC(=O)/C=C/c1ccc2c(c1)OCO2	41.6%	0.0	0.0	-15.7%[59 µM]	-28.2%	-13.2%
N#CCCN(Cc1cccnc1)C(=S)NCc1ccco1	1.7%	3.7	5.9	20µM*	-14.8%	-2.1%
N#C/C(=C\c1ccc(OCc2ccc(Br)cc2)cc1)C(=O)Nc1cccc(C(=O)O)c1	-2.5%	10.6	0.0	?	56.2µM*	39.8µM*
